Data reported in PubChem BioAssay (NCI).
This is part of a sample that, as a whole, favours compounds with a hit. Of some 83,000 tested, about 20% had one in any assay.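 Single-dose data. Exposure time 48 hours. Values below 10 considered active.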 Unmarked numbers belong to inactive results. Calls of active or inactive are those of the source.

Each molecule was assayed on M14 melanoma (assay: NCI-60 one-dose screen, 48 h (100 = growth as untreated, 0 = no growth, -100 = all killed)). Details: 10 µM unless noted.
For `O=C1c2ccccc2C(=O)c2c1ccc1[nH]c(-c3cccs3)nc21`, the growth was 106%.
`CN1CCN(Cc2ccc(NC(=O)c3cncc(C#Cc4cncn5ccnc45)c3)cc2C(F)(F)F)CC1` was tested, and the growth was 7.22% (active).
For `CC(C)(C)c1cc(/C=N\NC(=O)/C=C/C=C/c2ccc3c(c2)OCO3)c(O)c(C(C)(C)C)c1`, the growth was 73.3%.
`CCCc1cc(=O)n2c(C(=O)Nc3ccc(F)cc3)c(C(=O)Nc3ccc(F)cc3)sc2n1` gave a growth of 70.9% [30 µM].
In the case of `O=C(O)COc1ccc(Cl)cc1C1CCCCC1`, the growth is reported as 102%.
Molecule `NC(=O)c1cc(Br)ccc1NC(=O)/C=C/c1ccccc1` has a growth of 28.3%.
`Cc1nn(-c2ccc(F)cc2)c2ncnc(Oc3ccc(NC(=O)Nc4ccc(Cl)c(C(F)(F)F)c4)cc3)c12` was tested, and the growth was 106%.
Molecule `CSc1nc(-c2cccc(NC(=O)CCl)c2)c(C#N)c(=O)n1C` has a growth of 56.8%.
With `CCCCN(CCCC)CCCn1c(-c2ccccc2)ccc1-c1ccccc1` the growth was 77.6%.
With `Cc1c(/C=C/[N+](=O)[O-])ccc2c1[nH]c1ccccc12` the growth was 37.7%.
`c1ccc(Cn2cc(-c3nc4ccccc4s3)c3cccnc32)cc1` showed a growth of 106%.
In the case of `O=C(N/N=C/c1c[nH]c2ccccc12)c1cc(-c2ccccc2)on1`, the growth is reported as 88.6%.
Molecule `CCCn1c(=O)[nH]c(N)c([C@H]2c3ccccc3Oc3[nH]c(=O)n(CCC)c(=O)c32)c1=O` has a growth of 83.8%.
With `CC(=O)O[C@H]1[C@@H]2OC(=O)C(CSc3ccccc3)[C@@H]2C[C@H]2O[C@]2(C)CC/C=C(\C)CCC[C@@H]1C` (stereo partly specified) the growth was 51.7%.
Work on `O=C1Nc2ccc(Br)cc2C12Oc1ccccc1C1CC(c3ccc(F)cc3)=NN12` (stereo unspecified) yielded a growth of 103%.
For `C=C1c2nc3ccccc3n2C=C(c2cccc(Cl)c2)N1Cc1ccc(OC)cc1`, the growth was 22.3%.
Molecule `C#CC(F)(F)[C@]1(O)CC[C@H]2[C@@H]3CCC4=CC(=O)CCC4=C3[C@@H](c3ccc(C(C)=O)cc3)C[C@@]21C` has a growth of 96.6%.
Molecule `CC(=O)O[C@H]1CC[C@]2(C)[C@H]3CC=C4[C@@H]5CC(C)(C)CC[C@]5(C(=O)NCCNCCNCCN)CC[C@@]4(C)[C@]3(C)CC[C@H]2C1(C)C` has a growth of 23.8%.
`COc1ccc(-c2cc(NC(=O)Nc3ccc4ncsc4c3)no2)cc1` was tested, and the growth was 106%.
With `CCN(CC)c1ccc(-c2cc(-c3cc(OC)c(OC)c(OC)c3)nc(N3CCOCC3)c2C#N)cc1` the growth was -53.9% (active).
`CC1=CC(=NN=c2cc(C)n([O-])c(C)c2)C=C(C)[N+]1=O` gave a growth of 77.2%.
With `Cc1ccc2oc(=O)cc(C3c4ccc([nH]4)C(c4cc(=O)oc5ccc(C)cc45)c4ccc([nH]4)C(c4cc(=O)oc5ccc(C)cc45)c4ccc([nH]4)C(c4cc(=O)oc5ccc(C)cc45)c4ccc3[nH]4)c2c1` (stereo unspecified) the growth was -71.9% (active).
With `COc1cc2c(cc1-c1c(C)noc1C)ncc1nc(C3CCOCC3)n([C@@H](C)COC(F)F)c12` the growth was 41%.
With `Cc1[nH]c(-c2cc(N)ccc2Cl)c2c1C(=O)CCCC2` the growth was 39.3%.
In the case of `O=S(=O)(Nc1ccc(Br)c(Cl)c1)c1ccc(-c2cnc(C3CC3)o2)cc1`, the growth is reported as 5.11% (active).
`C=CC(=O)Nc1cccc(-c2nc(SC)nc(NCCN3CCOCC3)c2C#N)c1` gave a growth of 89.9%.
